Source: PubChem BioAssay (Tox21)
Where “and” joins values, the source holds several entries; their conditions need not be identical. Equal entries are not always repeated. Records with an inconclusive call do not appear. Calls of active or inactive are those of the source. Unless noted, calls come from the whole dose curve; as a rule, active = well fitted curve in the direction sought with a large enough effect in the repeat runs; inconclusive = weak or mixed curves; inactive = no such curve, though single readings can be large; an effect the other way counts as inactive or inconclusive.

What was measured:
[1] = qHTS assay to identify small molecule antagonists of the thyroid receptor (TR) signaling pathway - cell viability counter screen (AID 743064); details: GH3.TRE-Luc viability, CellTiter-Fluor, 24 h; series mostly up to 70.3 µM; note: nearly all actives have a fitted effect of over 50% in size; note: potency is the fitted concentration of half-maximal effect
Summary of the method: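 Rat GH3 pituitary tumor cells stably expressing two TR response elements driving luciferase were plated, rested 4 h, then dosed with library compounds and T3 (1 nM final). After 23.5 h at 37 °C, CellTiter-Fluor was added for 30 min and fluorescence recorded.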

[2] = qHTS assay to identify small molecule antagonists of the thyroid receptor (TR) signaling pathway (AID 743065); details: GH3.TRE-Luc, T3-stimulated luciferase inhibition, 23.5 h; series mostly up to 70.3 µM; note: nearly all actives have a fitted effect of over 55% in size; note: potency is the fitted concentration of half-maximal effect
Summary of the method: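 GH3.TRE-Luc rat pituitary cells (two TREs driving luciferase) were dosed with compound, then stimulated with 1 nM T3 (final) for 23.5 h at 37 C. ONE-Glo luminescence was the read-out, with CellTiter-Fluor fluorescence as the cytotoxicity counter-screen.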

[3] = system: thyroid hormone receptor (rat, GH3 cells); experiment: qHTS assay to identify small molecule agonists of the thyroid receptor (TR) signaling pathway (AID 743066; calls by dose curve); details: GH3.TRE-Luc cells, TR agonist luciferase, 24 h; series mostly up to 83.9 µM
[4] = molecular target: Estrogen receptor (Homo sapiens) (UniProt P03372); experiment: qHTS assay to identify small molecule antagonists of the estrogen receptor alpha (ER-alpha) signaling pathway (AID 743069; active = well fitted curve in the direction sought with a large enough effect in the signal ratio in the repeat runs, not every such curve was filed as active; the % refers to the signal ratio); details: HEK293 ER-alpha-UAS-bla, beta-lactamase ratio, antagonist mode; series mostly up to 69.4 µM
Summary of the method: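 In this cell-based reporter format, GripTite HEK293 cells harbouring ER-alpha-UAS-bla were grown overnight with 2% charcoal-stripped FBS, dosed with DMSO-dissolved compounds, then challenged with 17beta-estradiol. After 18 hr at 37C, beta-lactamase activity was detected by FRET fluorescence.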

[5] = molecular target: Estrogen receptor (Homo sapiens) (UniProt P03372); experiment: qHTS assay to identify small molecule agonists of the estrogen receptor alpha (ER-alpha) signaling pathway (AID 743075; calls by dose curve); details: HEK293 ER-alpha-UAS-bla, beta-lactamase FRET ratio, 18 h; series mostly up to 70.1 µM
[6] = molecular target: Estrogen receptor (Homo sapiens) (UniProt P03372); experiment: qHTS assay to identify small molecule agonists of the estrogen receptor alpha (ER-alpha) signaling pathway using the BG1 cell line (AID 743079); details: BG1Luc4E2 cells, ERE-luciferase agonist, 22 h; activation: at 70.3 µM (top of the series) unless noted; note: nearly all actives have a fitted effect of over 20% in size
[7] = qHTS assay to identify small molecule antagonists of the estrogen receptor alpha (ER-alpha) signaling pathway using the BG1 cell line - cell viability counter screen (AID 743081); details: BG1Luc4E2 viability, CellTiter-Fluor, 22 h; series mostly up to 70.3 µM;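 note: compound given together with 17beta-estradiol as the ER stimulus; nearly all actives have a fitted effect of over 45% in size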; note: potency is the fitted concentration of half-maximal effect
[8] = molecular target: Aromatase (Homo sapiens) (UniProt P11511); experiment: qHTS assay to identify aromatase inhibitors (AID 743083); details: MCF-7 aro ERE, testosterone-driven ERE luciferase, 24 h; series mostly up to 70.3 µM; note: nearly all actives have a fitted effect of over 55% in size; note: potency is the fitted concentration of half-maximal effect
[9] = qHTS assay to identify aromatase inhibitors - cell viability counter screen (AID 743084); details: MCF-7 aro ERE viability, CellTiter-Fluor, 24 h; series mostly up to 70.3 µM;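 note: cells stimulated with testosterone during compound exposure; nearly all actives have a fitted effect of over 55% in size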; note: potency is the fitted concentration of half-maximal effect
[10] = molecular target: Aryl hydrocarbon receptor (Homo sapiens) (UniProt P35869); experiment: qHTS assay to identify small molecule that activate the aryl hydrocarbon receptor (AhR) signaling pathway (AID 743085); details: HepG2 AhR-luc (HG2L7.5c1), luciferase, 24 h; series mostly up to 70.3 µM; note: nearly all actives have a fitted effect of over 15% in size; note: potency is the fitted concentration of half-maximal effect;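 for activation: HG2L7.5c1 human HepG2 liver cells with stably integrated DRE-driven firefly reporter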
Summary of the method: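 Compounds were tested in HepG2 hepatocellular carcinoma cells harbouring a stably integrated luciferase gene under control of 20 DREs. Increased reporter signal after 24 h treatment at 37C was taken as AhR activation.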

[11] = qHTS assay to identify small molecule that activate the aryl hydrocarbon receptor (AhR) signaling pathway - cell viability counter screen (AID 743086); details: HepG2-AhR-luc viability, CellTiter-Fluor, 24 h; series mostly up to 70.3 µM; note: nearly all actives have a fitted effect of over 45% in size; note: potency is the fitted concentration of half-maximal effect
Summary of the method: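 HepG2-AhR-luc (HG2L7.5c1) cells, 4000/well, treated 24 h at 37 C with compound; viability measured as CellTiter-Fluor fluorescence after 30 min in the same wells as the luciferase read.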

[12] = molecular target: Peroxisome proliferator-activated receptor gamma (Homo sapiens) (UniProt P37231); experiment: qHTS assay to identify small molecule agonists of the peroxisome proliferator-activated receptor gamma (PPARg) signaling pathway (AID 743094; active = well fitted activation curve with a large enough effect in the signal ratio in the repeat runs, not every such curve was filed as active; the % refers to the signal ratio); details: HEK293H PPARg-UAS-bla, beta-lactamase FRET ratio, 17 h; series mostly up to 57 µM
Summary of the method: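 Reporter activation was scored by fluorescence of cleaved LiveBLAzer B/G substrate (1 h, room temperature) in PPARg-bla HEK293H cells previously treated 17 h at 37C with DMSO-dissolved compounds.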

[13] = molecular target: Peroxisome proliferator-activated receptor gamma (Homo sapiens) (UniProt P37231); experiment: qHTS assay to identify small molecule antagonists of the peroxisome proliferator-activated receptor gamma (PPARg) signaling pathway (AID 743191; calls by dose curve; note: nearly all actives have a fitted effect of over 30% in size; note: potency is the fitted concentration of half-maximal effect); details: HEK293H PPARg-UAS-bla, beta-lactamase ratio, antagonist, 17 h; series mostly up to 62.6 µM
Summary of the method: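 GeneBLAzer PPARg UAS-bla HEK293H cells, 5 h post-plating, exposed to compounds 17 h at 37C. LiveBLAzer B/G FRET substrate added for 1 h at room temperature; beta-lactamase reporter read by fluorescence intensity.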

[14] = qHTS assay to identify small molecule antagonists of the peroxisome proliferator-activated receptor gamma (PPARg) signaling pathway - cell viability counter screen (AID 743194); details: PPARg-bla HEK293H viability, CellTiter-Glo luminescence, 17 h; Potency: co-treated with 50 nM rosiglitazone unless noted; series mostly up to 62.6 µM; note: nearly all actives have a fitted effect of over 55% in size
Summary of the method: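 Cytotoxicity counter screen in PPARg-bla HEK293H cells, same wells as reporter assay. Compounds plus 50 nM rosiglitazone (final) for 17 h at 37 C, then viability read by CellTiter-Glo luminescence.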

[15] = qHTS assay for small molecule agonists of the antioxidant response element (ARE) signaling pathway (AID 743202; active = well fitted activation curve with a large enough effect in the signal ratio in the repeat runs, not every such curve was filed as active; the % refers to the signal ratio; note: potency is the fitted concentration of half-maximal effect); details: HepG2 ARE-bla reporter, beta-lactamase FRET, 16 h; series mostly up to 73.3 µM
Summary of the method: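 HepG2 ARE-bla cells; 16 h treatment at 37 C; FRET-based beta-lactamase fluorescence read after 2 h substrate incubation at room temperature.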

[16] = qHTS assay for small molecule agonists of the antioxidant response element (ARE) signaling pathway - cell viability counter screen (AID 743203; calls by dose curve; note: nearly all actives have a fitted effect of over 55% in size; note: potency is the fitted concentration of half-maximal effect); details: ARE-bla HepG2 viability, CellTiter-Glo luminescence, 16 h; series mostly up to 73.3 µM
Summary of the method: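 Viability counter screen: stably transfected ARE-bla HepG2 line, 16 hrs compound exposure at 37C/5% CO2, ATP-based CellTiter-Glo luminescence measured in the reporter wells.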

[17] = qHTS assay for small molecule activators of the heat shock response signaling pathway - cell viability counter screen (AID 743209); details: HSE-bla HeLa viability, CellTiter-Glo luminescence, 5 h; series mostly up to 62.6 µM; note: nearly all actives have a fitted effect of over 50% in size; note: potency is the fitted concentration of half-maximal effect
Summary of the method: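 Viability of HSE-bla HeLa cells is measured with CellTiter-Glo in the wells already used for the reporter read. Compound exposure lasts 5 h at 37 C, and luminescence is read after 30 min at room temperature.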

[18] = qHTS assay for small molecule activators of the heat shock response signaling pathway (AID 743210; active = well fitted activation curve with a large enough effect in the signal ratio in the repeat runs, with a control signal flat, not every such curve was filed as active; the % refers to the signal ratio;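 note: HeLa cells with beta-lactamase reporter driven by heat shock elements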); details: HeLa HSE-bla reporter, beta-lactamase ratio, 5 h; series mostly up to 62.6 µM
Summary of the method: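 Following overnight attachment, HSE-bla HeLa cells received test compounds for 5 h at 37 C; beta-lactamase activity was then detected via FRET substrate fluorescence.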

[19] = qHTS assay to identify small molecule antagonists of the estrogen receptor alpha (ER-alpha) signaling pathway - cell viability counter screen (AID 743074; calls by dose curve; note: nearly all actives have a fitted effect of over 45% in size; note: potency is the fitted concentration of half-maximal effect); details: ERalpha-bla HEK293 viability, CellTiter-Glo luminescence, 18 h; series mostly up to 69.4 µM
[20] = qHTS assay to identify small molecule antagonists of the estrogen receptor alpha (ER-alpha) signaling pathway using the BG1 cell line (AID 743080; calls by dose curve;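 note: BG1 cells stimulated with 17beta-estradiol alongside compound; potency is the fitted concentration of half-maximal effect; nearly all actives have a fitted effect of over 25% in size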); details: BG1Luc4E2 ERE-luciferase antagonist mode, luminescence; series mostly up to 70.3 µM
Summary of the method: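 After 5 days in phenol-red-free 10% charcoal-stripped FBS medium, BG1-Luc-4E2 cells were seeded, left 24 h at 37 C, co-treated with compounds and 17beta-estradiol for 21.5 h, then assayed for viability and luciferase.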

Measured: Potency

Aromatase (Homo sapiens), sequence (P11511 whole entry, looked up): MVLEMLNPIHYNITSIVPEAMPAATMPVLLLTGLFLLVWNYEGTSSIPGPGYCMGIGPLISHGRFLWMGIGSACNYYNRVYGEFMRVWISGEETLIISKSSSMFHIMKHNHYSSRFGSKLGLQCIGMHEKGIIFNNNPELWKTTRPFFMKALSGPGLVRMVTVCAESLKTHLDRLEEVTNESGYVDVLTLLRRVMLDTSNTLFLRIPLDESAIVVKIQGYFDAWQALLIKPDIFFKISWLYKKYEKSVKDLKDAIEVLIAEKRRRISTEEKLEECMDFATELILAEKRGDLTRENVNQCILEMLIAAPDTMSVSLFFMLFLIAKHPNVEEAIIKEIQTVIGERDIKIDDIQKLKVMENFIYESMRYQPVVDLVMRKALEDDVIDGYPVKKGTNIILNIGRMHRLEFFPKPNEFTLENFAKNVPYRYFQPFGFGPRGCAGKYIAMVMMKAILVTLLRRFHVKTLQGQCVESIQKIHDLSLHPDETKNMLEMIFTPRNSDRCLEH
Aryl hydrocarbon receptor (Homo sapiens), sequence (P35869 whole entry, looked up): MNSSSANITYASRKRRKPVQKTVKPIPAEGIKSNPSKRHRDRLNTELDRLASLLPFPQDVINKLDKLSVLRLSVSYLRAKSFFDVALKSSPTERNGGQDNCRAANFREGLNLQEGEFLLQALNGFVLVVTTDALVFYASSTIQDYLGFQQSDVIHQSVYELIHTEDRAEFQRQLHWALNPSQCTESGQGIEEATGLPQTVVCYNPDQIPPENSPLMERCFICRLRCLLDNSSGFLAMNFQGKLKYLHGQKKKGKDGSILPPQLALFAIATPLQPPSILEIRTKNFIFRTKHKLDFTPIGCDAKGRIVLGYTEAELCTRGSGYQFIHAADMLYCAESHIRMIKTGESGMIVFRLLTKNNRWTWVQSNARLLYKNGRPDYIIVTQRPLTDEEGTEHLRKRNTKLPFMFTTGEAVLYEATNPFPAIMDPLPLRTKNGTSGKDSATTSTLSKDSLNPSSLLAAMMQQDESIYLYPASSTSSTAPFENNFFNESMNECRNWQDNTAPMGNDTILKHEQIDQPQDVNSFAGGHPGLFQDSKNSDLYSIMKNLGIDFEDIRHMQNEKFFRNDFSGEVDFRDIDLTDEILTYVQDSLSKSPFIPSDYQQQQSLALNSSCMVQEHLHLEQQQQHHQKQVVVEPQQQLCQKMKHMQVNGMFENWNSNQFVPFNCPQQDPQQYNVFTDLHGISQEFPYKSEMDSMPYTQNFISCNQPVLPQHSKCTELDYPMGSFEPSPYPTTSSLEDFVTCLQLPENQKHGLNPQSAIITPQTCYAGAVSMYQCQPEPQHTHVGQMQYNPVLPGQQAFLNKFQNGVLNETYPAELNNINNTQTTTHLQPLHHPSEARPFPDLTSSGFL
Peroxisome proliferator-activated receptor gamma (Homo sapiens), sequence (P37231 whole entry, looked up): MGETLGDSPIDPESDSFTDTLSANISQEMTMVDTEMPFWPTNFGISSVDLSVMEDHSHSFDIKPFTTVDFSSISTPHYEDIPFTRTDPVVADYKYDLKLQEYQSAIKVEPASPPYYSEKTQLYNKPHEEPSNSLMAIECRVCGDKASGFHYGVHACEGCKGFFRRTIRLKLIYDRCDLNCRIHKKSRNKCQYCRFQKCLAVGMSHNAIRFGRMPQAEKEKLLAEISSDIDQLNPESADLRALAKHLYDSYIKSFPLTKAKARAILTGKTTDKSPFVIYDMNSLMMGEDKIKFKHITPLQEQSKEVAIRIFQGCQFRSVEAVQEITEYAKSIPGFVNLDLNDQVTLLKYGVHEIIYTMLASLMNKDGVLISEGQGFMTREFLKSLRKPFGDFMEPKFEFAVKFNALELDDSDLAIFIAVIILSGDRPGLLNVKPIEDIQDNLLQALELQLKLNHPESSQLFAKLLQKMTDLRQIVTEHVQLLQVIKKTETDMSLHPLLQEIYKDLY
Estrogen receptor (Homo sapiens), sequence (P03372 whole entry, looked up): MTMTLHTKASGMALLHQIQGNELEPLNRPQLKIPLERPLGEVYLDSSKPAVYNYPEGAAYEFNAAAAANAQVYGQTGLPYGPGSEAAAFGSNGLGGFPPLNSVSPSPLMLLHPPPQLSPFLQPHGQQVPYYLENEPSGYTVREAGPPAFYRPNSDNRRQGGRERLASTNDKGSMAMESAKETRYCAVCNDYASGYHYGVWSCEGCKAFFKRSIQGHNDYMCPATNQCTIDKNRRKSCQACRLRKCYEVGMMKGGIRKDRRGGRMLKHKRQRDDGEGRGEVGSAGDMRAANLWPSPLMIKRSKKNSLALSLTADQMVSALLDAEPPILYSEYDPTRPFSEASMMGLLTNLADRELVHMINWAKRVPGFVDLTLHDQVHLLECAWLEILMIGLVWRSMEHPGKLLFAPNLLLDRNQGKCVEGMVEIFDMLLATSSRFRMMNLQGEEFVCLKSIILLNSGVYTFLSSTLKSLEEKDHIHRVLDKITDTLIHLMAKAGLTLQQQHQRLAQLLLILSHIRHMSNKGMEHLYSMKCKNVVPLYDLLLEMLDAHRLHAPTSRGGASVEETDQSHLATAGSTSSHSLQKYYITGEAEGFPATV

Nc1ccc2ccccc2c1
inactive: [1] | [2] | [3] | [4] | [5] | [6] | [7] | [8] | [9] | [11] | [12] | [13] | [14] | [15] | [16] | [17] | [18]
active: [10] 20.9 µM and 27.3 µM

O=[N+]([O-])c1ccc(Cl)c([N+](=O)[O-])c1
active: [1] 15.6 µM and 6.11 µM | [2] 4.39 µM and 4.86 µM | [19] 49.7 µM and 24.5 µM | [7] 62.1 µM and 61.1 µM | [8] 6.21 µM and 8.63 µM | [9] 6.21 µM and 6.86 µM | [11] 24.7 µM and 27.3 µM | [13] 8.85 µM and 8.71 µM | [16] 12.4 µM and 6.86 µM | [17] 9.92 µM and 4.9 µM
inactive: [3] | [5] | [10]

O=P(OCCCl)(OCCCl)OCCCl
inactive: [1] | [2] | [3] | [19] | [7] | [8] | [9] | [10] | [11] | [13] | [15] | [16] | [17] | [18]

CCC(=O)Nc1ccc(Cl)c(Cl)c1
inactive: [1] | [3] | [19] | [7] | [8] | [9] | [11] | [14] | [16] | [17] | [18]
active: [2] 49.5 µM | [10] 54.5 µM

O=S(=O)(O)C(F)(F)C(F)(F)C(F)(F)C(F)(F)C(F)(F)C(F)(F)C(F)(F)C(F)(F)F
active: [1] 47.2 µM | [2] 51.9 µM and 61.1 µM | [16] 27.3 µM
inactive: [3] | [19] | [7] | [8] | [9] | [10] | [11] | [13] | [14] | [15] | [17]

CC(C)(O)C(=O)Nc1ccc([N+](=O)[O-])c(C(F)(F)F)c1
active: [2] 62.4 µM | [20] 55.6 µM | [15] 27.9 µM and 22.4 µM
inactive: [1] | [3] | [19] | [5] | [8] | [9] | [10] | [11] | [14] | [17] | [18]

COP(=O)(NC(C)=O)SC (configuration not stated)
inactive: [1] | [2] | [3] | [19] | [7] | [8] | [9] | [10] | [11] | [12] | [13] | [14] | [15] | [16] | [17] | [18]

CC1CC(=O)O1 (configuration not stated)
inactive: [1] | [2] | [3] | [19] | [7] | [8] | [9] | [10] | [11] | [13] | [14] | [15] | [16] | [17] | [18]
